Inhibition data for 26 molecules are collected here from PubChem BioAssay AID651702 (NMMLSC, 2012).

As a reminder, the inhibition is the relative decrease from the control value, in per cent.

Among all 360,000 compounds or so, about 2,400 (0.67%) were called active. The list comes from a sample in which actives are over-represented; it also holds similar structures and randomly drawn compounds. A number with no mark means an inactive call.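 How the source made its calls: active means inhibition above about 55% (limit read from the data); inconclusive means no clear call, values can overlap the other calls; inactive means the rest.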

This experiment in a line: LAMP-1 surface exposure blockers, TALL-104 cells – cell-based, flow cytometry, MLPCN library, primary screen (AID 651702). As to conditions: TALL-104 LAMP-1 surface exposure, at 10 µM, active compounds read high, cells stimulated with thapsigargin and PMA. A general note: In flow cytometry, cells or beads pass a laser one at a time.
For `CCc1sc(C(=O)N2CCN(CC(=O)Nc3cccc(F)c3)CC2)cc1C`, the inhibition is -5.4%.

As to `COc1ccc(-c2c(-c3ccc(OC)cc3O)nc(C)nc2C(F)(F)F)cc1`, the inhibition is 27.6%.

`O=c1cc(CO)oc(C(Nc2cccc(C(F)(F)F)c2)c2ccccn2)c1O` (stereo unspecified): the inhibition was 1.7%.

Turning to `O=C(Nc1ccc(Br)cc1)c1cccc(NC(=O)C2C3CC4OC(=O)C2C4C3)c1` (stereo unspecified), the inhibition is 11%.

Take `COc1ccccc1NC(=O)C(C)OC(=O)c1ccc(-n2cnnn2)cc1` (stereo unspecified): the inhibition was 2.1%.

For the molecule `CCOc1ccc(NS(=O)(=O)c2ccc(C(=O)NCC(c3ccccc3OC)N3CCCC3)cc2)cc1` (stereo unspecified), the inhibition was -1.8%.

In the case of `CCCCCn1nnnc1-c1nc2cc3ccccc3cc2[nH]c1=O`, the inhibition was 56.3% (active).

`CC(C)c1ccc(-c2nn[nH]n2)cc1`: the inhibition was 21.6%.

Consider `Cc1cccc(C)c1NC(=O)N1CC(C)OC(C)C1` (stereo unspecified), for which the inhibition was -0.4%.

Take `COc1ccc(CC(N)c2csc(NC(=O)Nc3ccc(C(C)C)cc3)n2)cc1` (stereo unspecified): the inhibition is 67.4% (active).

With `CCc1oc(-c2ccc(OC)cc2)c(C(=O)OCCCCCO)c1C(C)OCCO` (stereo unspecified), the inhibition is 3.7%.

Regarding `O=C(CCCN1CCc2[nH]c3ccc(F)cc3c2C1)c1ccc(F)cc1`, the inhibition was 38.3%.

As to `O=C(/C=C/Sc1ncn[nH]1)c1ccc(Cl)cc1`, the inhibition was 69% (active).

Consider `COc1ccc(-c2cc(NC=O)c3ncc(-c4cc(OC)c(OC)c(OC)c4)n3c2)c(OC)c1`, for which the inhibition was 28.6%.

As to `COCc1c(C(=O)N/N=C/C2CC=CCC2)nnn1-c1nonc1N` (stereo unspecified), the inhibition is 1.4%.

For `Cc1ccc2[nH]c(=O)c(-c3nc4c(C)cccn4c3NCc3ccco3)cc2c1`, the inhibition is 19.3%.

As to `CCCN(CC1CC1)C(=S)NC(=O)c1ccccc1Br`, the inhibition is -2.1%.

In the case of `CCCCN1CC(COCc2ccccc2)OCCS1(=O)=O` (stereo unspecified), the inhibition was -5.6%.

Turning to `Cc1cccc(Nc2nnc(SCC(=O)c3c(N)n(C4CC4)c(=O)[nH]c3=O)s2)c1C`, the inhibition was 0.1%.

Regarding `CC1CN(C2CCN(C(=O)COc3ccccc3)CC2)CC(C)O1` (stereo unspecified), the inhibition is -2.5%.

As for `CN1C(=O)/C(=C\c2ccc(-c3ccccc3)o2)SC1=S`, the inhibition is 66.7% (active).

For the molecule `COC(=O)C1=C(C)N(Cc2ccccc2)C(=NCCCOC(C)C)N[C@H]1c1ccccc1`, the inhibition is -2.7%.

As to `Cc1ccc(-c2cnc(NC(=O)CCC(=O)N(C)Cc3ccccc3)n2C)cc1`, the inhibition was -1.9%.

Consider `CN(C)CCNC(=O)c1cccc(-c2cnc3c(NC=O)cc(-c4cccc(C(F)(F)F)c4)cn23)c1`, for which the inhibition is 39.3%.

With `CS(=O)(=O)N(Cc1ccc(Cl)cc1)c1ccc(C(=O)NCCSCc2ccco2)cc1`, the inhibition is 95.2% (active).

As for `Cc1nc2ccc(C(=O)N(C)CC3CCCN(CCc4ccc(Cl)cc4)C3)cc2[nH]1` (stereo unspecified), the inhibition is 6.7%.
